# Measured values taken from publication PMC5540273 (PLoS ONE, 2017).
# Test system: LCK
# Settings: concentration: 1 μM, replicates: in singlicate; n = 1
# 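Also: KINOMEscan kinase panel screen.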
row,Compound,%Inh
1,COc1cc(Nc2ncc3c(C)nc(-c4cc5ccccc5[nH]4)n3n2)cc(OC)c1OC [GW869516],71%
2,Cl.NC(=O)c1cccc(Nc2nccc(Nc3ccc(Oc4c(Cl)cccc4Cl)c(Cl)c3)n2)c1 [GW659009],54%
3,Cl.c1ccc(-c2ccc3c(Nc4ccc5[nH]ccc5c4)ccnc3c2)nc1 [GW440138],70%
4,CN1CCN(CCCNc2nccc(-c3c(-c4ccc(F)cc4)nn4cc(C(F)(F)F)ccc34)n2)CC1 [GW621581],36%
5,O=C(Nc1n[nH]c2cc(-c3ccoc3)ccc12)C1CC1 [SB-738481],0%
6,COc1cccc(C2=C(Nc3ccc(Cl)c(C(=O)O)c3)C(=O)NC2=O)c1 [SB-390769],15%
7,COc1cccc(-c2ccc3c(NC(=O)C4CC4)n[nH]c3n2)c1 [SB-710903],23%
8,COc1cccc(NC(=O)NC2CCN(c3ccnc(Nc4cc(OC)c(OC)c(OC)c4)n3)C2)c1 (stereo not drawn) [GSK1379763],14%
9,CN(C)S(=O)(=O)c1cc(-c2ccc3nccc(-c4cccc(S(N)(=O)=O)c4)c3c2)cnc1N [GSK1669921],7%
10,Cn1cc(-c2ccc3c(c2)CCN3C(=O)Cc2cccc(F)c2)c2c(N)ncnc21 [GSK2603358],46%
11,COc1ccc(CNC(=O)NC2CCN(c3ccnc(Nc4ccc(F)cc4)n3)CC2)cc1 [GSK1379788],8%
12,O=C(Nc1cccc(-c2nn3ccccc3c2-c2ccnc(Nc3cccc(F)c3)n2)c1)c1c(F)ccc(F)c1Cl [GSK357952],99.1%
13,Cl.Cl.NCC(NCc1ccc(-c2ccnc3[nH]ccc23)s1)c1ccccc1 (stereo not drawn) [GSK1321565],16%
14,CCc1ccc(-c2ccc3c(c2)-c2c(cnn2C)S(=O)(=O)N3C)cc1,0%
15,O=C(O)C(F)(F)F.O=C(O)C(F)(F)F.O=c1[nH]ccc2nc(N[C@@H]3CCCNC3)nc(Nc3ccc(S(=O)(=O)N4CCOCC4)cc3)c12 [GSK2177277],78%
16,Cc1occc1-c1ncc(OC[C@@H](N)Cc2c[nH]c3ccccc23)cc1-c1ccc2[nH]nc(C)c2c1.O=C(O)C(F)(F)F [GSK682037],98.2%
17,COCCOCCOc1cc2ncc3c4ccc(C#N)cc4[nH]c3c2cc1OC,35%
18,CN(C)Cc1ccc(-c2ccc3c(Nc4ccc(Oc5ccccn5)cc4)ccnc3c2)o1 [GW567148],92.9%
19,Cc1ccc(C(=O)N2CC[C@@H](O)C2)cc1-n1c(C)cc(OCc2ccc(F)cc2F)c(Br)c1=O,99.4%
20,Cn1cc(-c2[nH]c3cc(NC(=O)[C@H](N)C4CCCCC4)cc4c3c2C=NNC4=O)cn1,90.7%
21,COc1cc(Nc2nccc(-c3c(-c4cccc(NC(=O)c5c(F)cccc5F)c4)nn4ncccc34)n2)cc(OC)c1OC [GSK327238],99.8%
22,CC(=O)Nc1nc2cnc(Nc3cc(NC(=O)c4cccc(C5(C#N)CC5)c4Cl)ccc3C)nc2s1,91.1%
23,Cc1ccc(C(=O)Nc2ccc(Nc3ccnc4cc(-c5nccs5)ccc34)cc2O)cc1.Cl [GW494702],86%
24,Nc1ncc(-c2cccnc2)c2scc(-c3ccc4c(c3)CCN4C(=O)Cc3ccccc3)c12 [GSK683281],70%
